Data on 96 compounds can be found in PubChem BioAssay AID1578 (Sanford-Burnham Center for Chemical Genomics, 2009).

Among all 290,000 compounds or so, about 3,000 (1%) were called active. This excerpt belongs to a sample that is enriched for actives. Values without a mark were called inactive. Rule as the data show it: active = inhibition mostly above about 36% (no sharp cut-off); inactive = mostly below about 34%.

The inhibition is the drop in the measured response relative to a control, in per cent.

The test in a line: NOD1 signaling inhibitors, primary screen, cell-based, luminescence, uHTS (AID 1578).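 Also: HEK-293T reporter cells stimulated with the NOD1 agonist gamma-tri-DAP.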 Particulars: NOD1-driven NF-kB luciferase reporter cells, at 4 µM, hits give high values.
With `[O-]/[N+](=C/c1ccc(F)cc1)c1ccc(Cl)cc1`, the inhibition is -85.9%.

For the compound `COc1ccc(OC)c(NC(=O)c2cc(-c3cc(Cl)ccc3O)n[nH]2)c1`, the inhibition was 61.4% (active).

Consider `CN(Cc1ccccc1)S(=O)(=O)c1ccc(Cl)c(C(=O)NCc2ccc3c(c2)OCO3)c1`, for which the inhibition is -8.3%.

`CCN(CC)C(=S)SSC(=S)N(CC)CC`: the inhibition is 91.1% (active).

Turning to `O=C(O)c1cc(-c2ccc(Cl)cc2)n(-c2ccccc2)n1`, the inhibition was -29.5%.

In the case of `CC(C)(C)NC(=O)CSc1nc2scc(-c3ccccc3)c2c(=O)[nH]1`, the inhibition is 25.7%.

On to `COc1ccc(OCC(=O)Nc2ccc3c(c2)nc(CCN2CCCCC2)n3C)cc1`, for which the inhibition is -22.2%.

Take `[S-]C(=Nc1ccc(Cl)cc1)N[n+]1ccccc1`: the inhibition is 104% (active).

In the case of `CC(=O)Nc1cc2ccccc2oc1=O`, the inhibition was -32.2%.

Take `COc1ccc(Nc2nc3ccccc3nc2NS(=O)(=O)c2cccs2)c(OC)c1`: the inhibition was 18%.

As to `COc1ccc(C(CC(=O)O)NC(=O)c2cccs2)cc1` (stereo unspecified), the inhibition is -11.2%.

Take `O=c1oc2ccccc2cc1-c1cn2cccnc2n1`: the inhibition was -55.7%.

Turning to `CC(=O)c1cccc(NC(=O)Cn2c(=O)oc3cc(S(=O)(=O)N4CCCC4)ccc32)c1`, the inhibition was -4.9%.

As for `COc1cc(NC(=O)CNc2cccc(S(=O)(=O)N3CCCC3)c2)cc(OC)c1`, the inhibition was -2.7%.

On to `COc1cccc2cc(C(=O)NC(C)C3CCCO3)c(=O)oc12` (stereo unspecified), for which the inhibition is -27.3%.

As for `COCCn1c(SCc2ccc(OC)c(F)c2)nnc1-c1ccncc1`, the inhibition is -14.1%.

For `COc1ccc(N(C(C)C(=O)N/N=C/c2ccc(OC(C)C)cc2)S(C)(=O)=O)cc1` (stereo unspecified), the inhibition was 14.7%.

Regarding `CC(=O)N1CCc2cc(S(=O)(=O)Nc3ccc(C)cc3)ccc21`, the inhibition was 0%.

As for `CN(C)Cc1ccc(CNC(=O)COc2ccc3ccccc3c2)cc1`, the inhibition is -35.8%.

As for `CCOC(=O)C1CCN(C(=O)CCc2ccc(S(=O)(=O)NC(C)C)cc2)CC1`, the inhibition was -6.7%.

Take `Oc1ccc(/C=N\Nc2nncc(-c3ccccc3)n2)cc1`: the inhibition was 59.3% (active).

Turning to `Cc1ccc(-c2nc(C=Nc3ccccc3)c(O)o2)cc1`, the inhibition was -33.7%.

With `Cc1ccc(C(NC(=O)N2CCOCC2)=C(Cl)Cl)cc1F`, the inhibition was 32.1%.

On to `Cc1cc(=O)[nH]c(N/N=C/c2cn(CCC#N)nc2-c2ccccc2)n1`, for which the inhibition is -41.6%.

Consider `CCN1CCN(c2ccc(NC(=O)c3cnccn3)cc2)CC1`, for which the inhibition is -37.5%.

On to `C=CCSc1nc(C)c(CC=C)c(=O)[nH]1`, for which the inhibition was -34.6%.

In the case of `CCSc1nc2ccccc2n1CC(=O)N1CCCCC1`, the inhibition was 14.8%.

With `COc1ccc(OC)c(-n2c(-c3cccc(C)c3)n[nH]c2=S)c1`, the inhibition was -42.7%.

With `CC(C)CNS(=O)(=O)c1ccc(CCC(=O)Nc2cc(Cl)ccc2Oc2ccccc2)cc1`, the inhibition was 23.4%.

`Cc1ccccc1SCC(=O)N/N=C/c1ccc(F)cc1`: the inhibition was 4.1%.

Turning to `Fc1ccccc1/C=N/NC(=S)Nc1ccc(Cl)cc1Cl`, the inhibition is -13.3%.

Regarding `O=C(Nc1ccc(O)cc1)/C(=C\C=C\c1ccccc1)NC(=O)c1ccccc1`, the inhibition is -13.3%.

For `Cc1ccc(OC(=O)c2ccncc2)c(C)c1`, the inhibition is -45.8%.

For `Cc1ccc(NC(=O)CSc2nnc(C)n2CC2CCCO2)cc1` (stereo unspecified), the inhibition is -27.7%.

For the compound `COc1ccc2c(c1)c1nc3n(c(=O)c1n2CC(=O)Nc1ccccc1)CCS3`, the inhibition is -17.5%.

`COc1ccc(/C=N/NC(=O)COc2ccc(Cl)cc2Cl)cc1Cn1nc(C)cc1C`: the inhibition was -18%.

In the case of `Cn1ncc2c(Nc3ccc(Cl)c(Cl)c3)ncnc21`, the inhibition was -5.2%.

As for `CC(C)(CO)NS(=O)(=O)c1ccc2c(c1)oc(=O)c1cc(S(=O)(=O)NC(C)(C)CO)ccc12`, the inhibition was -6.5%.

As for `COc1ccc(OC)c(S(=O)(=O)N/N=C\c2c[nH]c3ccccc23)c1`, the inhibition is 30.3%.

`c1csc(-c2csc3ncnc(NCCCN4CCOCC4)c23)c1`: the inhibition was 30.7%.

Consider `COCCNC(=O)/C(C#N)=C/C=C/c1ccccc1`, for which the inhibition is -4.8%.

On to `CC(OC(=O)c1ccco1)C(=O)NC1CCCC1` (stereo unspecified), for which the inhibition is -27.9%.

As to `CN1C(=O)c2cccc(NC(=O)Cc3ccccc3)c2C1=O`, the inhibition was 5.1%.

For `CCC(O)C1CCN(C(=O)c2cc(COc3ccc4ncccc4c3)on2)CC1` (stereo unspecified), the inhibition was 52.9%.

For the compound `COC(=O)CSC1=C(C#N)C(=O)NC(c2ccccc2)S1` (stereo unspecified), the inhibition is 38.8%.

Take `CCN1CCS/C1=C\C=C\C1=[N+](CC)CCS1`: the inhibition was 53.8% (active).

With `O=C(CSc1nnnn1-c1ccc2c(c1)OCCO2)Nc1nc2c(s1)CCCC2`, the inhibition is 58.5% (active).

Turning to `COCc1nnc(NC(=O)C2CCN(C(=O)c3ccco3)CC2)s1`, the inhibition was -4%.

For the compound `Nc1cc(-c2ccccc2)nn1Cc1ccccc1`, the inhibition was -25.1%.

`COc1ccc(CSc2nc(C)[nH]c2[N+](=O)[O-])cc1[N+](=O)[O-]`: the inhibition was -4.2%.

For `O=C(Cc1ccc(Cl)cc1Cl)Nc1ccncc1`, the inhibition was 42.8%.

As for `CCCC(C)NC(=O)/C=C/c1cccc([N+](=O)[O-])c1` (stereo unspecified), the inhibition was -26.2%.

Consider `CN1CCN(c2nc3ccccc3nc2C(C#N)C(=O)OC2CCCCC2)CC1` (stereo unspecified), for which the inhibition is 11.4%.

With `Cc1ccc(NC(=O)/C(C#N)=C/c2ccccc2C(F)(F)F)cc1`, the inhibition is -32.5%.

Take `CC1CCCCC1NC(=O)CCCn1c(=S)[nH]c2ccsc2c1=O` (stereo unspecified): the inhibition is -13.7%.

Take `COc1ccc2nc(C)cc(Sc3nc4ccccc4s3)c2c1`: the inhibition was 47.7% (active).

Consider `Cc1oc(-c2ccccc2Cl)nc1CSCC(=O)N1CCCC1`, for which the inhibition is 25.8%.

`Cc1nnn(C23C[C@@H]4C[C@@H](CC(C(=O)N5CCN(c6ccccc6)CC5)(C4)C2)C3)n1`: the inhibition is -7%.

On to `Nc1cccnc1S(=O)(=O)c1ccccc1`, for which the inhibition was -2.3%.

For the compound `CCc1ccc(NC(=O)c2cnn3ccccc23)cc1`, the inhibition is 50.8%.

As to `Cc1nn(-c2ncc(C(F)(F)F)cc2Cl)c(=O)n1-c1c(F)cccc1F`, the inhibition is -38.4%.

Turning to `COc1ccc(Cl)cc1NC(=O)CSc1nc(C)cc(C)n1`, the inhibition was -29.7%.

With `COc1cccc(N2CCN(C(=O)c3cc4cc(Cl)ccc4[nH]3)CC2)c1`, the inhibition was -4.9%.

Turning to `CCOC(=S)SCc1cn2ccc(C)cc2n1`, the inhibition was 8.3%.

On to `COC(=O)CC(NS(=O)(=O)c1cccs1)c1ccc2c(c1)OCO2` (stereo unspecified), for which the inhibition is -20.9%.

For the compound `CCOC(=O)c1c(NC(=O)CSc2nnc(C)c(=O)[nH]2)sc(C)c1C`, the inhibition was 17.3%.

`Nc1ccc(-c2ncc(-c3ccccc3)o2)cc1`: the inhibition was 46.7% (active).

`O=C(N/N=C/c1ccc([N+](=O)[O-])cc1)c1cccc(N2CCCC2=O)c1`: the inhibition was -9.3%.

As to `CC(C)(C)NCC(O)(c1ccc(Cl)cc1)c1ccc(Cl)cc1`, the inhibition was -30.2%.

With `Cc1cccc(-c2cc3c(nn2)-c2ccccc2C3=O)c1`, the inhibition is -99%.

On to `CCCCn1c(SCC(=O)Nc2nnc(C)s2)nc2c1c(=O)n(C)c(=O)n2C`, for which the inhibition is 6.2%.

`COc1cccc(C(=O)NCc2ccc3c(c2)OCO3)c1OC`: the inhibition was -33%.

`c1ccc(CCn2nnnc2C(c2cccs2)N2CCN(Cc3ccc4c(c3)OCO4)CC2)cc1` (stereo unspecified): the inhibition is -12.4%.

Turning to `Nc1c(N2CCCCC2)c2ccccc2oc1=O`, the inhibition is -15%.

As to `O=C(c1cc(-c2ccc(Cl)cc2)n[nH]1)N1CCN(C(=O)c2ccco2)CC1`, the inhibition was 13.4%.

For the compound `Cc1cc2c(cc1S(=O)(=O)Nc1cccc(F)c1)n(C)c(=O)c(=O)n2C`, the inhibition is 13.5%.

In the case of `CCOC(=O)c1ccc(NC(=S)NCCc2ccccc2)cc1`, the inhibition was 0.7%.

Take `CCNC(=O)Nc1cc2nc(C)n(Cc3ccc(Br)cc3)c2nc1C`: the inhibition was 24.1%.

`O=C(NCCNC(=O)c1ccccc1F)c1ccccn1`: the inhibition is -8.2%.

Regarding `O=C(NC(N1CCOCC1)C(Cl)(Cl)Cl)c1ccc(F)cc1` (stereo unspecified), the inhibition was -23.2%.

As to `Cc1nc2ccc(C(=O)NCc3ccc4c(c3)OCO4)cc2s1`, the inhibition was 11.9%.

In the case of `COc1ccc(OCc2nc(N)nc(Nc3cccc(C)c3C)n2)cc1`, the inhibition is -7%.

As to `Cc1ccc2c(c1)c1c3n2CCN(C(=O)CCl)C3CCC1` (stereo unspecified), the inhibition was 52.3%.

For `CCCNC(=S)NC1CC2CCC(C1)N2Cc1ccccc1` (stereo unspecified), the inhibition was 0.5%.

Turning to `O=C(c1ccc2ccccc2c1)N1CCCCC1`, the inhibition is 14.9%.

With `CC(=O)N1N=C(N)SC1c1cccc([N+](=O)[O-])c1` (stereo unspecified), the inhibition is -38.8%.

Turning to `Cc1[nH]nc(Nc2ccccc2)c1[N+](=O)[O-]`, the inhibition was 75.5% (active).

Regarding `O=C1Cc2cc(S(=O)(=O)N3CCCCC3)ccc2N1`, the inhibition was -22.1%.

As to `Oc1c(Cl)cc(Cl)cc1Sc1cc(Cl)cc(Cl)c1O`, the inhibition is -35.5%.

As to `O=C(Nc1cccnc1)c1cccc(S(=O)(=O)N2CCOCC2)c1`, the inhibition was -21%.

As for `CC(=O)c1cccc(NC(=S)Nc2ccn(Cc3cccc4ccccc34)n2)c1`, the inhibition is -5.1%.

As for `COc1ccccc1NC(=O)CS(=O)(=O)c1cn(CC(=O)N(C(C)C)C(C)C)c2ccccc12`, the inhibition is -1.2%.

Consider `CCCCn1c(SCC(=O)N2CCOCC2)nc2ccccc2c1=O`, for which the inhibition was -11.7%.

Take `COc1ccc(NC(=O)c2cc(S(=O)(=O)N(Cc3ccccc3)c3ccccc3)ccc2Cl)cn1`: the inhibition was 10.8%.

Regarding `CCn1c(-c2ccccc2)c(C(=O)O)c2ccccc21`, the inhibition was -1.6%.

As for `COc1cccc(/C=N/Nc2ccc(C(=O)O)cc2)c1O`, the inhibition was 104% (active).
